High-throughput results (PubChem BioAssay)
Most compounds without a hit are left out; they make up all but 12% or so of the library.
PI5P4K alpha inh: qHTS for Inhibitors of phosphatidylinositol 5-phosphate 4-kinase (PI5P4K); PI5P4Kalpha enzyme, ADP-Glo luminescence, 60 min; hits give low values; max response, %; actives 1.2% (n = 330,000); active means max response of -50% or lower; inconclusive means between -30% and -50%; inactive means -30% or higher; further: value at the top dose of about 77 µM; on the % scale 0 is the no-effect control and ±100 the full control effect
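PI5P4Kalpha ADP-Glo assay; 5 microM ATP final; 60 min RT reaction; HEPES pH 7.4/EGTA/CHAPS, 5% DMSO; controls lacking substrate or enzyme; luminescent end-point.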
HP1b chromo inh: HTS for Inhibitors of HP1-beta Chromodomain Interactions with Methylated Histone Tails. Chromobox protein homolog 1 (Homo sapiens), P83916. AlphaScreen HP1-beta / biotin-H3K9me3 peptide binding. Potency, µM (titrated, usually from 114 µM), inactives show top-dose activity change, negative = inhibition, most hits filed as inhibitors. actives 0.56% (n = 390,000). AID 540317, 2011; further: potency means the concentration at half of the fitted maximal effect; nearly all actives have a fitted effect of over 70% in size
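AlphaScreen: HP1-beta (50 nM) preformed 30 min with biotin-H3(1-18)K9me3 peptide (50 nM) in PBS pH 7.4, 0.01% Tween-20. Compound added for 30 min at RT, then streptavidin donor/nickel chelate acceptor beads (10 ug/mL) for 30 min.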
BAZ2B inh: qHTS Assay for Inhibitors of BAZ2B; AlphaScreen BAZ2B-H3K14Ac peptide displacement; Potency, µM (titrated, usually from 114 µM), without a hit: at the top dose activity change, negative = inhibition, most hits filed as inhibitors; actives 4.4% (n = 360,000); AID 504333, 2011; further: potency means the concentration at half of the fitted maximal effect; on the % scale 0 is the no-effect control and ±100 the full control effect; nearly all actives have a fitted effect of over 60% in size
Target sequence (Q9UIF8 whole entry, looked up): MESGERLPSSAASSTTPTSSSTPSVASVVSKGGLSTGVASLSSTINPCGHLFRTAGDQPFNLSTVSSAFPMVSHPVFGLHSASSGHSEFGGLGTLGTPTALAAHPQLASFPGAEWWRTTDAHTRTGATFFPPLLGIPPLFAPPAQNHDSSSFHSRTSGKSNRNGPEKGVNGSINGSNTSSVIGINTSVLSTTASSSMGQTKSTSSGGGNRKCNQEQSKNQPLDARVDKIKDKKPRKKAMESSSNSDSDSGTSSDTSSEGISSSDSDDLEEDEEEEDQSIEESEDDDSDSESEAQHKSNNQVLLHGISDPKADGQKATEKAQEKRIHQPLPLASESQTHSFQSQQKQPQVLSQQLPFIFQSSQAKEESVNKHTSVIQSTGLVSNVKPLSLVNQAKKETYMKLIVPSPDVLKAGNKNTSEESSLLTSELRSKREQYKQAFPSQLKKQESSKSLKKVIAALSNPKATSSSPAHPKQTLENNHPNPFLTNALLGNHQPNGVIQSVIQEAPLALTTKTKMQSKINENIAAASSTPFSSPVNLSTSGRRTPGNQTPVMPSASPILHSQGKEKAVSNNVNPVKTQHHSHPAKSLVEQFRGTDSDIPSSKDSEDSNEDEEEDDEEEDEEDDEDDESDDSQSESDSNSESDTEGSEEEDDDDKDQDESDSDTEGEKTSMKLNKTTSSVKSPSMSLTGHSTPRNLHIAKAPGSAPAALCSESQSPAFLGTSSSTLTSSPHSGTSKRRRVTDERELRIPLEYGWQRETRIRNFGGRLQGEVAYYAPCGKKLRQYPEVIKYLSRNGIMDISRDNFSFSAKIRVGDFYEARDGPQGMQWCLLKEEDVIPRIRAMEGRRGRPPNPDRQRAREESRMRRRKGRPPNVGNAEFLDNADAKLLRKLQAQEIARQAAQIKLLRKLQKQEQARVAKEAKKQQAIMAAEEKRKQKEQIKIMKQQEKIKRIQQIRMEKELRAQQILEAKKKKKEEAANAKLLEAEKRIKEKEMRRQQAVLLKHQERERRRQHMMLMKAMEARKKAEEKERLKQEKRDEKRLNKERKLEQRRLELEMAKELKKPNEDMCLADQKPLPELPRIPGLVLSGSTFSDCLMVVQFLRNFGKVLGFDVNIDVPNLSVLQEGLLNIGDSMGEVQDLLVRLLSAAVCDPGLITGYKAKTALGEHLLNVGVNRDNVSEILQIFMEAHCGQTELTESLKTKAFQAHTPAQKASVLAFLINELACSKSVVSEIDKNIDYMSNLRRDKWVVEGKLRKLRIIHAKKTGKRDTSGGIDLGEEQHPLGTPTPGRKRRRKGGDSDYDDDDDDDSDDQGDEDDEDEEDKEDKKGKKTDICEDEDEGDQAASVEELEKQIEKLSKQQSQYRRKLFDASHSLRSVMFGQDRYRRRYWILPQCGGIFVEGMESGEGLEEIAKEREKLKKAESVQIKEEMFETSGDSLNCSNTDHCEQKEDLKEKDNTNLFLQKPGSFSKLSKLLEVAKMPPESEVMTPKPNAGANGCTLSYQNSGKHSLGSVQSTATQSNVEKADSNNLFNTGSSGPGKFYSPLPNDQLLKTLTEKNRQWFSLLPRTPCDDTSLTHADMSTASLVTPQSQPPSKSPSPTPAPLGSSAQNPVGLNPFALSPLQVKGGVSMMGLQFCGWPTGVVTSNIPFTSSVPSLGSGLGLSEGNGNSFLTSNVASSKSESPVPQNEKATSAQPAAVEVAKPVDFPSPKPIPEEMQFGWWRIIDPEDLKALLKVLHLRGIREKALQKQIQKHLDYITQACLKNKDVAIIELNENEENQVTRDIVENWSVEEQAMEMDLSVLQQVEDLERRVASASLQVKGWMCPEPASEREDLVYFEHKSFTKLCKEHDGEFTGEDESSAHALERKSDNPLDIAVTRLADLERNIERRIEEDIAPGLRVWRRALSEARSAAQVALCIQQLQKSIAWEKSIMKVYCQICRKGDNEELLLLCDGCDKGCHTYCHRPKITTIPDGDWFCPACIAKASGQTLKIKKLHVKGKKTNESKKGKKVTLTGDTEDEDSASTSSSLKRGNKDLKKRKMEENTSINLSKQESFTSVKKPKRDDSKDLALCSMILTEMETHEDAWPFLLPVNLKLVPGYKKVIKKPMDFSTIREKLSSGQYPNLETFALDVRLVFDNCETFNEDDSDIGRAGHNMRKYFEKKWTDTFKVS
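BAZ2B 50 nM plus b-H3(5-23)K14Ac 50 nM, PBS pH 7.4/0.01% Tween-20, 30 min RT; compound added (max 110 uM), 30 min RT; streptavidin donor/Ni-chelate acceptor beads 10 ug/mL final, 20 min dark; AlphaScreen read.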
JMJD2A Tudor inh: qHTS Assay for Inhibitors of JMJD2A-Tudor Domain; Lysine-specific demethylase 4A (Homo sapiens), O75164; AlphaScreen JMJD2A-Tudor / H3K4me3 peptide binding; Potency, µM (top dose mostly 114 µM), for the others: top-dose activity change, negative = inhibition, actives largely listed as inhibitors; actives 4.4% (n = 390,000); AID 504339, 2011; further: potency means the concentration at half of the fitted maximal effect; on the % scale 0 is the no-effect control and ±100 the full control effect; nearly all actives have a fitted effect of over 50% in size
G9a inh: qHTS Assay for Inhibitors of Histone Lysine Methyltransferase G9a. G9a H3K9 monomethylation, AlphaScreen, 2 h. Potency, µM (top dose mostly 102 µM), without a hit: top-dose activity, negative = inhibition, actives largely listed as inhibitors. actives 8.8% (n = 350,000). AID 504332, 2011; further: potency means the concentration at half of the fitted maximal effect; on the % scale 0 is the no-effect control and ±100 the full control effect; nearly all actives have a fitted effect of over 75% in size
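Compounds were preincubated with 20 nM G9a for 15 min, after which biotinylated H3K9 peptide (500 nM) and SAM (20 uM) started a 2 h room-temperature reaction. Monomethylated product was quantified by antibody-based AlphaScreen chemiluminescence.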
PLK1 PBD inh: qHTS for Inhibitors of PLK1-PDB (polo-like kinase 1 - polo-box domain): Primary Screen | Serine/threonine-protein kinase PLK1 (Homo sapiens), P53350 | Plk1 PBD binding of FITC phosphopeptide, fluorescence polarization | Potency, µM, inactives show max response, negative = inhibition, hits mostly inhibitors | actives 2.8% (n = 360,000); further: potency means the concentration at half of the fitted maximal effect; series mostly up to about 57 µM; on the % scale 0 is the no-effect control and ±100 the full control effect; nearly all actives have a fitted effect of over 65% in size
An asterisk follows results filed as active; u = inconclusive; x = not tested or not shown; [ ] = dose if it differs, or a comment. Unless noted, the call rests on the fitted dose curve; in most records, active means well fitted curve in the direction sought with a large enough effect; inconclusive means small, poorly fitted or top-dose-only effect, or another doubt; inactive means no such curve, though single readings can be large; an effect the other way counts as inactive or inconclusive.

SMILES	PI5P4K alpha inh	HP1b chromo inh	BAZ2B inh	JMJD2A Tudor inh	G9a inh	PLK1 PBD inh
C[C@H](CO)N1C[C@H](C)[C@H](CN(C)S(=O)(=O)c2ccccc2)Oc2c(NS(C)(=O)=O)cccc2C1=O	1	37%	x	-4%	x	5%
O=C(NNc1nc2ccccc2s1)c1ccc(F)cc1	4	24%	6%	-15%	15%[59 µM]	-9%
N#CCC(=O)c1sccc1-n1cccc1	-13	-3%	79µM*	-19%[57.1 µM]	13µM*	u
O=C(Nc1ccccc1N1CCCC1)c1ccco1	-1	7%	-27%	-36%	50µM*	-14%
CC(=O)Nc1ccc(NC(=O)c2c(C)nn(-c3ccccc3)c2-n2cccc2)cc1	x	3%	-6%	-25%	-3%[59 µM]	x
Cc1ccc(Oc2ccccc2/C=N/O)cc1	u	-6%	2%	-32%[11.4 µM]	0%	3.4µM*
CC/C(C)=N/Nc1nc(-c2cc3cccc(OC)c3oc2=O)cs1	-60*	14%	-2%	-26%	x	-29%
O=[N+]([O-])c1ccc(-c2nc(-c3ccc(F)cc3)c(-c3ccncc3)[nH]2)cc1	x	x	x	x	35µM*	x
COc1cc(/C=C2\SC(=S)N(CCC(=O)Nc3ccc(O)cc3)C2=O)cc(OC)c1OC	-8	-4%	0%	22µM*	1%	30µM*
O=C(NCc1cccc(F)c1)c1cccc(NC(=O)c2nsc3ccccc23)c1	x	28%[57 µM]	2%	3%	-1%[59 µM]	x
O=C(N/C(=C/C=C/c1ccccc1)C(=O)N1CCCCC1)c1ccc([N+](=O)[O-])cc1	-1	1%	-35%	u	50µM*	-2%
CN(C(=O)Nc1ccc(Cl)c(Cl)c1)c1ccccc1C(=O)O	0	7%	-12%	5%	56µM*	-6%
COc1ccc(NC(C)=O)cc1NC(C)c1nc2sc(C)c(C)c2c(=O)[nH]1 (stereo not drawn)	3	-25%	u	-34%	u	-1%
NC(=O)c1ccc([N+](=O)[O-])cc1SCc1ccccc1	u	17%	u	-29%	40µM*	-22%
Cc1ccc(-c2csc(Nc3ccc(C(=O)O)cc3)[n+]2Cc2ccccc2)cc1	0	-26%	-38%	40µM*	15%	u
COc1ccc(-c2nc(N)n(C(=O)c3cccs3)n2)cc1	0	12%	-9%	89µM*	-3%[59 µM]	-2%
O=C(Nc1ccc(Cl)cc1)N1CCC(CN2CCCCCC2)CC1	x	7%	1%	-25%	-30%[59 µM]	x
CC(C)NC(=O)c1ccc(-c2ccccc2C(F)(F)F)o1	x	7%	-2%	-3%	-6%[59 µM]	-2%
CCC(C)N1CCN(S(=O)(=O)c2ccc(NC(C)=O)cc2)CC1 (stereo not drawn)	10	u	56µM*	22µM*	20µM*	6%
COCC(=O)N1CCC2(CC1)CCN(C(c1ccccc1)c1ccccc1)CC2	x	x	x	x	8%[12.7 µM]	x
O=C(COc1ccc(F)cc1)OCc1cc(=O)n2nc(-c3cccs3)sc2n1	x	6%	u	-31%	27%[59 µM]	x
Cc1ccc(C)c(N2CCN(Cc3csc(C)c3)CC2)c1	x	62%	u	-30%	u	x
CC1CCc2sc(C(=O)N(C)CC(=O)Nc3ccc(N4CCOCC4)cc3)cc2C1 (stereo not drawn)	-1	-21%	u	u	35µM*	-8%
CCN(CC(=O)Nc1ccc(NC(C)=O)cc1)C(=O)/C=C/c1ccccc1	6	27%	-5%	-3%	-2%[59 µM]	-6%
COc1ccc(N2CCN(C(=O)COC(=O)c3cnccn3)CC2)cc1	2	10%	-15%	-16%	2%[2.33 µM]	-1%
SMILES	PI5P4K alpha inh	HP1b chromo inh	BAZ2B inh	JMJD2A Tudor inh	G9a inh	PLK1 PBD inh
CSc1ncc2c(n1)-c1ccccc1N(Cc1ccc(F)cc1)S2(=O)=O	x	137%	42%	8%	4%[59 µM]	x
Cc1cnc(CNC(=O)c2ccc3nc([C@@H]4O[C@H](CO)[C@H](O)[C@H](O)[C@H]4O)[nH]c3c2)cn1	-1	x	x	x	x	-2%
Cc1cc(C(=O)Cn2cnc3cc(F)ccc3c2=O)c(C)n1C1CC1	2	31%	x	-16%	x	-5%
CC1=NNC(=O)/C1=C\c1cn(-c2ccccc2)nc1-c1cccs1	-28	-13%	u	u	10µM*	2.7µM*
CCOC(=O)c1c(C)c(-c2ccccc2)n(CC(=O)NCc2ccccc2)c1C	x	28%	-16%	-11%	9%[59 µM]	x
Cc1ccc(C)c(S(=O)(=O)NCC(c2ccc3c(c2)OCO3)N2CCOCC2)c1 (stereo not drawn)	6	14%	12%	-17%	0%	27%
COc1cc(OC)c(NC(=O)CCCn2nc(C)c3sc4ccccc4c3c2=O)cc1Cl	x	-14%	u	u	14µM*	x
COC(=O)c1c(NC(=O)c2cc(=O)c3cc(C)cc(C)c3o2)sc2c1CCC2	x	36%	-7%	-7%	2%[59 µM]	x
COC(=O)c1ccc(CSc2ccc3nnc(-c4ccc(OC)cc4)n3n2)o1	x	x	-6%	x	-9%[59 µM]	x
COc1cc(O)c(C(CCN2CCCC2)c2ccc(N(C)C)cc2)c(OC)c1 (stereo not drawn)	-4	u	35µM*	22µM*	u	-9%
O=C(COc1ccc(Cl)cc1Cl)NC(=S)N1CCCc2ccccc21	x	u	79µM*	40µM*	10µM*	27µM*
CCCCC(=O)NC(=S)Nc1cc([N+](=O)[O-])ccc1OC	-5	36%	-15%	-6%	4%[12.7 µM]	-5%
CCOC(=O)c1ccccc1NC(=O)c1nn(-c2ccc(C)cc2)c(=O)n(C)c1=O	x	41%[57 µM]	15%	-13%	5%[59 µM]	x
Cc1ccc(Nc2c(-c3ccc(C)o3)nc3ccccn23)cc1	x	-14%	x	u	x	x
CCCCCOc1ccc(CSc2n[nH]c(C)n2)cc1	1	-11%	5%	u	x	30µM*
O=C(c1ccc2ccccc2n1)N1CCN(c2ccccc2O)CC1	1	12%	-8%	-26%	45µM*	-5%
COc1ccc(NC2CCCN(C(=O)c3ccc(OC)cc3OC)C2)cc1 (stereo not drawn)	-5	-17%	u	-27%	x	-16%
COc1ccc(N2CCN(CC(=O)NC(=O)NCc3ccco3)CC2)cc1	-3	5%	-7%	u	32µM*	0%
